The values below come from the antibiotic and cytotoxicity screens of Wong et al. (2023).

The campaign covered roughly 39,000 compounds. About 1,500 (3.8%) were called active. Only a selection was taken, and actives are over-represented in it overall.

For the experiment, the system named is HSkMC (human skeletal muscle cells). The experiment can be described thus: cytotoxicity call (relative viability < 0.9). The note with it: 10 µM.
`CN1C2CCC1CC(OC(c1ccccc1)c1ccccc1)C2.CS(=O)(=O)O` (stereo not drawn): the cytotoxicity call was “inactive”. Turning to `Cc1cc(C)n([C@@H](C)CN)n1`, the cytotoxicity call is “inactive”.

As for `NS(=O)(=O)c1ccc(N2CCCC2=O)cc1`, the cytotoxicity call is “inactive”. As for `C[n+]1cc2c3c(ccc2c2ccc4cc5c(cc4c21)OCO5)OCO3.[Cl-]`, the cytotoxicity call was “active”. With `C[C@@H]1CCCCO[C@@H](CN(C)CC2CCCCC2)[C@H](C)CN([C@@H](C)CO)C(=O)c2cc(NC(=O)Nc3cccc4ccccc34)ccc2O1` the entry was “inactive”; with `C[C@@H]1CN([C@H](C)CO)C(=O)c2cc(C#Cc3cccc(F)c3)cnc2O[C@H]1CN(C)CC1CCOCC1`, “inactive”; with `C[C@H]1CN([C@@H](C)CO)C(=O)c2cc(NC(=O)Nc3ccc(F)cc3)ccc2O[C@H]1CN(C)Cc1ccc(-c2ccccc2)cc1`, “inactive”. As for `C[C@@H]1CN([C@H](C)CO)C(=O)c2cc(NC(=O)NC3CCCCC3)ccc2O[C@@H](C)CCCCO[C@@H]1CN(C)Cc1ccc(C(F)(F)F)cc1`, the cytotoxicity call was “inactive”. With `COc1ccc(NC(=O)Nc2ccc3c(c2)C(=O)N([C@@H](C)CO)C[C@H](C)[C@@H](CN(C)Cc2ccc(C(=O)O)cc2)OCCCC[C@@H](C)O3)cc1` the entry was “inactive”; with `CCCN(C)C[C@@H]1OCCCC[C@H](C)Oc2ccc(NC(=O)Nc3ccc(C(F)(F)F)cc3)cc2C(=O)N([C@@H](C)CO)C[C@@H]1C`, “active”. Then `O=C1c2c(O)cccc2C(C2OC(CO)C(O)C(O)C2O)c2cc(CO)cc(O)c21` (stereo not drawn), with “inactive”. Then `Cc1ccccc1[C@@H](c1ncccc1C)N(C)C(=O)C1CCN(CCOc2ccc(Cl)cc2Cl)CC1`, with “active”. On to `C[C@@H]1CN([C@@H](C)CO)C(=O)Cc2cc(NS(=O)(=O)c3ccc(Cl)cc3)ccc2O[C@H]1CN(C)Cc1ccc(Oc2ccccc2)cc1`, for which the cytotoxicity call was “active”. In the case of `COCC#Cc1cnc2c(c1)C(=O)N([C@H](C)CO)C[C@H](C)[C@H](CN(C)C(=O)Nc1ccc(OC)cc1)O2`, the cytotoxicity call is “inactive”. With `CC(C)NC(=O)Nc1cccc2c1O[C@@H](CN(C)C(=O)NC1CCCCC1)[C@@H](C)CN([C@@H](C)CO)C2=O`, the cytotoxicity call was “inactive”. With `CCN1C(=O)[C@H]2[C@@H](O)CS[C@H]2C1=O`, the cytotoxicity call was “inactive”.

Turning to `C[C@H](CO)N1C[C@H](C)[C@@H](CN(C)Cc2ccc(Oc3ccccc3)cc2)Oc2ccc(NC(=O)C3CCCCC3)cc2CC1=O`, the cytotoxicity call was “inactive”. Then `C[C@H](CO)N1C[C@H](C)[C@@H](CN(C)C(=O)Nc2ccc(C(C)(C)C)cc2)OCc2cn(nn2)CCCC1=O`, with “inactive”.
